# In the library only some 2.4% were active in any assay of this set; here they are far more common.
# Cruzain Triton – qHTS Assay for Promiscuous and Specific Inhibitors of Cruzain (with detergent); Potency, µM, for the others: max response, negative = inhibition, actives largely listed as inhibitors; purified cruzain, Z-FR-AMC fluorescence, 0.01% Triton; AID 1478, 2009; 200,000 tested, 0.43% active; Cruzipain (Trypanosoma cruzi), P25779;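 further: plate controls were neutral wells for no effect and buffer without enzyme for full effect; nearly all actives have a fitted effect of over 40% in size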
# Target sequence (P25779 123-467 limits assumed): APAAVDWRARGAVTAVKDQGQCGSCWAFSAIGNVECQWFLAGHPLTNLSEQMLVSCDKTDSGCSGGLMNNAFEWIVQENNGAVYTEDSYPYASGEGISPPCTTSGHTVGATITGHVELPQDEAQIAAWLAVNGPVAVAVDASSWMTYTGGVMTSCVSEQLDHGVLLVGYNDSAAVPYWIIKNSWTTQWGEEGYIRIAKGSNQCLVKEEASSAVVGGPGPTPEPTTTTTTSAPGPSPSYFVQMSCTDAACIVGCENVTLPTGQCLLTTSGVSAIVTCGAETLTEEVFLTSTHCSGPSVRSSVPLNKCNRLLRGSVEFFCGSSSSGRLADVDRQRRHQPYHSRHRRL
#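 Read-out: AMC fluorescence (360 nm excitation, 450 nm emission), four reads over 2 min, first-to-third difference used. Conditions: cruzain 1.5 nM, Z-FR-AMC 2 uM, pH 5.5 acetate, 5 mM DTT, 0.01% Triton X-100.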
# Cruzain inh noDet – qHTS Assay for Promiscuous and Specific Inhibitors of Cruzain (without detergent) | AID 1476, 2009 | 200,000 tested, 2.3% active | Potency, µM, inactives show max response, negative = inhibition, hits mostly inhibitors | purified cruzain, Z-FR-AMC fluorescence, no detergent | Cruzipain (Trypanosoma cruzi), P25779;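 further: plate controls were enzyme without inhibitor for no effect and buffer without enzyme for full effect; nearly all actives have a fitted effect of over 40% in size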
#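 Detergent-free condition (0.00005% Triton X-100) in acetate buffer pH 5.5 with DTT. 1.5 nM enzyme and compound were pre-mixed 15 min, then 2 uM Z-FR-AMC substrate added; reaction progress from fluorescence change between first and third reads (60 s).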
# Active calls of the source: *; u = inconclusive. The call rests on the fitted dose curve; in most records, active means well fitted curve in the direction sought with a large enough effect; inconclusive means small, poorly fitted or top-dose-only effect, or another doubt; inactive means no such curve, though single readings can be large; an effect the other way counts as inactive or inconclusive. Potency means the concentration at half of the fitted maximal effect.
SMILES,Cruzain Triton,Cruzain inh noDet
Oc1csc(Cc2nc(-c3ccc(-c4ccccc4)cc3)cs2)n1,3.1%,10µM*
CC(Oc1cccc(Cl)c1)C(=O)Nc1ccc([N+](=O)[O-])cn1 (configuration not stated),-6.5%,-9.9%
CCc1ccc(NC(=O)C2CCN(S(=O)(=O)c3ccc4[nH]c5c(c4c3)CCCCC5)CC2)cc1,1.5%,10µM*
CC(NC(=O)CCn1c(=O)c2cccn2c2ccc(F)cc21)c1ccccc1 (configuration not stated),-3.2%,6.2%
Cc1ccc2[nH]c3c(c2c1)CN(C(=O)CN1CCCc2ccccc21)CC3,-4.5%,u
CCc1nnc(NC(=O)c2ccc(COc3ccc(C)cc3)o2)s1,3.6%,25.1µM*
O=C(N/C=C\c1ccccc1)NCc1ccc(Cl)cc1,-1.6%,-3.6%
COCCn1c(SCC(=O)NC(=O)NC(C)(C)C)nc2ccccc21,-2.6%,-8.0%
COc1ccccc1NS(=O)(=O)c1ccc(C)c(NC(=O)c2ccc(S(=O)(=O)N3CCCCCC3)cc2)c1,-1.2%,31.6µM*
Cc1[nH]n(-c2ncc(-c3ccccc3)s2)c(=O)c1C(c1ccc(Cl)cc1)C(C#N)C#N (configuration not stated),u,12.6µM*
Cc1csc(NC(=O)CSc2nnc(NC(=O)COc3ccccc3)s2)n1,2.4%,7.94µM*
Cc1oc2ccc(OCc3ccc(F)cc3)cc2c1C(=O)O,-3.5%,-11.6%
C#CCn1c(=NC(=O)c2ccccc2[N+](=O)[O-])sc2cc(S(C)(=O)=O)ccc21,0.6%,u
Cc1cc(C)c2c(c1)/C(=N/NS(=O)(=O)c1ccccc1)CCC2,-7.1%,4.2%
CCCCc1ccc(NC(=S)NN2CCOCC2)cc1,4.7%,-11.1%
CCCCCn1c(CCNC(=O)c2cccs2)nc2ccccc21,-21.8%,12.6µM*
COc1ccc(C(=O)N/N=C/c2ccc(OC(=O)c3cccs3)cc2)cc1,-0.1%,u
COCCn1nnnc1C(c1ccc(O)c(OC)c1)N1CCc2ccccc2C1 (configuration not stated),1.8%,4.2%
O=C(CNC(=O)c1ccccc1F)OC(C(=O)Nc1cc(C(F)(F)F)ccc1Cl)c1ccccc1 (configuration not stated),5.01µM*,7.94µM*
Cc1ccc(-c2nnc3c(C(F)(F)F)nc4ccccc4n23)cc1,1.4%,-1.9%
COc1cccc(-n2c(SCC(=O)NCc3cccs3)nc3ccccc3c2=O)c1,-3.4%,-14.1%
Cc1cc(-c2nc3cccnc3s2)ccc1NS(=O)(=O)c1ccc2c(c1)OCCO2,-4.4%,u
CCOC(=O)c1ccccc1NC(=O)c1sc2ccccc2c1Cl,-0.7%,4.6%
Cc1ccc(Cn2c(C(=O)Nc3cccc(Cl)c3)cc3sccc32)cc1,-5.4%,25.1µM*
COc1ccc(C2CC(=O)c3ccc(OC)cc3O2)cc1 (configuration not stated),0.7%,0.4%
SMILES,Cruzain Triton,Cruzain inh noDet
Cn1c(N)c(C(=O)COC(=O)Cn2cc(C(F)(F)F)ccc2=O)c(=O)n(C)c1=O,1.9%,5.0%
Cc1cc(C)n(-c2ccc(C(=O)OCc3nnc(-c4ccccc4)o3)cc2)n1,1.0%,-18.3%
Cc1cc(C)c(S(=O)(=O)Nc2ccc3c4c(cccc24)CC3)c(C)c1,-2.8%,20µM*
O=C(Nc1ccc(O)c(-c2nc3ccccc3o2)c1)c1ccc(Br)cc1,0.5%,-2.4%
O=C(COc1ccc(/C=N/NS(=O)(=O)c2ccccc2)cc1)Nc1cccc(Cl)c1,-5.4%,-14.3%
COC(=O)CCCn1c(-c2ccc(C)cc2)c(C)n2c3c(=O)n(C)c(=O)n(C)c3nc12,-0.2%,-3.8%
Cc1cc(C)cc(OCC(=O)Nc2ccc(N3CCCC3)cc2)c1,u,3.98µM*
COc1ccc(C(=O)NCC2OCCc3ccccc32)c(O)c1 (configuration not stated),-4.0%,7.1%
Cc1ccc2nc(/C(C#N)=C/c3ccc(-c4cccc(Cl)c4)o3)[nH]c2c1,u,12.6µM*
O=S(=O)(Nc1nc(-c2sccc2Cl)cs1)c1cc(Cl)ccc1Cl,20µM*,u
Cc1c(Cl)cccc1NC(=O)CN1C(=O)CCn2nc(-c3cccn3C)cc21,-2.8%,u
Cn1c(=O)c2cc(S(=O)(=O)Nc3ccc4c(c3)OCO4)ccc2n(C)c1=O,4.8%,-8.1%
COc1ccc2cc(C(=O)NCc3ccc4c(c3)CCN4C(=O)c3ccccc3)[nH]c2c1,-0.6%,u
COc1ccc(C(=O)NNC(=S)NC(=O)c2cc(-c3ccccc3)nc3ccccc23)cc1,-1.0%,u
Cc1ccc(C(=O)NCC(=O)OCC(=O)c2cc(C)n(Cc3ccco3)c2C)cc1,-29.6%,-0.8%
Cc1ccc(OCC(=O)Nc2ccc3nc(Nc4cccc(Cl)c4)cc(C)c3c2)cc1,2.8%,20µM*
O=C(Nc1ccc2c(c1)OCCO2)c1c(F)cccc1F,-1.3%,-12.9%
COc1cccc(-c2nc(N(C)C)c3ccccc3n2)c1,-2.5%,-4.5%
CCOc1ccc(N2C(=O)CC(Sc3ncccn3)C2=O)cc1 (configuration not stated),-1.4%,-1.9%
CCN1CCN(Cc2nc3c(c(=O)[nH]c(=O)n3C)n2Cc2ccccc2Cl)CC1,-4.6%,-1.6%
CCCn1c(C)nc2c(Nc3ccccc3)nc(C)nc21,-5.4%,-2.0%
Cc1ccc(C(=O)C[n+]2cccc3ccccc32)cc1,-1.6%,0.9%
O=C1c2ccc(Oc3ccc4c(c3)C(=O)N(CCCO)C4=O)cc2C(=O)N1CCCO,5.2%,17.3%
CCC(C)(C)C1CCc2c(sc(NC(=O)C3c4ccccc4Oc4ccccc43)c2C(N)=O)C1 (configuration not stated),-1.7%,-1.7%
O=C(c1ccccc1)N1CCN(CC(O)COCC2CC=CCC2)CC1 (configuration not stated),2.4%,6.8%
SMILES,Cruzain Triton,Cruzain inh noDet
O=C(CNC(=O)c1ccccc1)NCC(=O)OCC(=O)c1ccc(F)cc1,-5.3%,-7.7%
CN(C)S(=O)(=O)c1cccc(-c2nn(-c3ccccc3)cc2/C=C2\SC(=S)NC2=O)c1,-12.9%,16.0%
CNC(=O)c1cc2c(=O)n3cccc(C)c3nc2n(C(C)C)c1=N,25.1µM*,u
CC(=O)c1cn(CC(=O)NCC2CCCO2)c2ccccc12 (configuration not stated),0.5%,1.2%
N#CC(C#N)=CC1=C2OC(c3ccccc3)=CC(c3ccccc3)=C2CCC1,1.9%,5.01µM*
Cc1cccn2c(=O)c(/C=C(\C#N)c3nc4ccccc4n3C)c(Oc3ccc(Cl)cc3)nc12,-1.4%,-7.1%
CCOC(=O)c1c(NC(=O)Cn2cnc3scc(-c4ccc(C)cc4)c3c2=O)sc(C)c1C,-5.5%,3.98µM*
COc1ccc(C(=O)Oc2cc(/C=N/NC(N)=S)ccc2OC)cc1,-8.0%,u
O=C1/C(=C\c2ccc(-c3ccccc3Cl)o2)SC(=S)N1CC1CCCO1 (configuration not stated),-4.1%,15.8µM*
Cc1cccc(C)c1OCC(=O)Nc1cccc(-c2nnc(-c3ccccc3)o2)c1,4.1%,u
Cc1ccc(Cl)cc1-n1ncc2c(NCCCn3ccnc3)ncnc21,0.2%,9.8%
Oc1c(/C=N/Nc2cccc3cccnc23)ccc2ccccc12,-0.3%,31.6µM*
CC(=O)c1ccc(N2CCN(C(=O)c3cc4ccc5cccnc5c4[nH]3)CC2)cc1,-12.3%,-18.7%
O=C(O)CCC(=O)Nc1ccc(N2CCCCCC2)cc1,2.9%,-5.1%
S=C(Nc1ccccc1)Nc1nc2ccccc2n1CCOc1ccccc1,4.4%,10µM*

# Source: PubChem (National Center for Advancing Translational Sciences (NCATS))
